# Assay results reported in PubChem BioAssay AID977606 (Broad Institute, 2014).
# About 430 (29%) of roughly 1,500 compounds were called active. The rule behind the calls is not given here. Only a sample is shown. Entries with a potency or affinity are not part of this list.
# Experiment: glucose-independent GLuc insulin release activation – cell-based, INS-1E, Gaussia luciferase, luminescence, cherry-pick, counter-screen for glucose-dependent insulin secretion activators, dose response (AID 977606)
# Conditions: INS-1E Gaussia luciferase insulin secretion, no glucose, 100% = twice neutral-control luminescence; series mostly up to 35 µM
row,Structure (SMILES),outcome
1,Nc1nc(N)nc(-c2ccc(Cl)cc2)n1,inactive
2,Cc1cccc(-c2cc3nc4c(c(N5CCCC(O)C5)n3n2)CCC4)c1 (configuration not stated),inactive
3,C=C1[C@@H](O)[C@H](CC(C)C)N(Cc2ccccc2Br)S1(=O)=O,inactive
4,CCn1nnc(NC(=O)c2sc3ccccc3c2Cl)n1,inactive
5,Cc1c(NC(=S)NC(=O)c2sc3ccccc3c2Cl)cccc1C(=O)O,inactive
6,Fc1ccc(-c2csc3nnc(SCc4cccnc4)n23)cc1,inactive
7,CC(C)(C)OC(=O)N1CCCN(C(=O)c2ccc(Cl)cc2)CC1,inactive
8,COc1nc(Nc2ccccc2)nc(OC)n1,inactive
9,CC1(C)N=C(c2ccccc2)C(c2ccccc2)=N1,inactive
10,COc1ccc2nc3ccccc3nc2c1NC(=O)c1ccc(Cl)cc1,inactive
11,Cc1c(C)n(CCCN(C)C)c2ncnc(Nc3ccccc3)c12,inactive
12,COc1ccc(C)c(-n2c(=O)n(Cc3ccccc3)c(=O)c3[nH]cnc32)c1,inactive
13,COc1ccc(CCn2nnc(-c3ccc(NC(C)=O)c(Cl)c3)n2)cc1,inactive
14,NC(=O)COC(=O)c1ccccc1Oc1ccccc1,inactive
15,Cc1ccc(OCC(=O)NC(C)c2ccccc2)cc1 (configuration not stated),inactive
16,Fc1ccc(-c2cc(C(F)(F)F)nc(-n3cncn3)n2)cc1,inactive
17,CCOC(=O)c1cnc2c(cnn2C)c1Oc1ccc(OC)cc1,inactive
18,CCOC(=O)Nc1ccc2c(c1)Sc1ccccc1N2C(=O)CCN1CCOCC1,inactive
19,CCNc1nc(CC)nc2c1oc1ccccc12,inactive
20,CCCCn1c(-c2ccncc2)nc2c1c(=O)[nH]c(=O)n2CC(C)C,inactive
21,COCCn1c(-c2ccc3ccccc3c2)nc2c1c(=O)[nH]c(=O)n2CC(C)C,inactive
22,Cc1cccn2cc(CCNS(=O)(=O)c3cccs3)nc12,inactive
23,Cc1cc(S(=O)(=O)NCc2cccnc2)ccc1F,inactive

row,Structure (SMILES),outcome
1,COc1cc2ccc(C(C)=NNC(N)=S)cc2cc1OC,inactive
2,O=C(Nc1ccnn1C1CCN(C2CCC2)CC1)c1ccccc1Cl,inactive
3,CC1Cc2ccccc2N1C(=S)NC(=O)c1cccc(Br)c1 (configuration not stated),inactive
4,O=S(=O)(NCC1CCCO1)c1ccc(Cl)nc1 (configuration not stated),inactive
5,CC(C)CC(=O)Nc1c2c(nn1-c1ccc(F)cc1)CS(=O)(=O)C2,inactive
6,Cc1ccccc1-n1nc2c(c1NC(=O)c1cc3ccccc3oc1=O)CS(=O)(=O)C2,inactive
7,O=C1N(c2ccccc2)c2ccccc2[C@]12C[C@H](O)CO2,inactive
8,CC(C(=O)Nc1ccc2[nH]c(=O)[nH]c2c1)N1CCN(Cc2ccc3c(c2)OCO3)CC1 (configuration not stated),inactive
9,O=C(c1ccco1)N1CCN(C2CN(Cc3ccccc3)S(=O)(=O)C2)CC1 (configuration not stated),inactive
10,COc1ccc(-c2nnc3sc(-c4ccco4)nn23)cc1OC,inactive
11,COc1ccc(-c2ccncc2)cc1OC,inactive
12,COc1ccc(-c2nc(C(=O)O)cs2)cc1OC,inactive
13,COc1ccc(-c2nnn(Cc3nc(N)nc(N4CCOCC4)n3)n2)cc1OC,inactive
14,Cc1ccc2nc(N3CCN(C(=O)CCCC(=O)O)CC3)nc(-c3ccccc3)c2c1,inactive
15,COc1ccc(-c2cc(-c3ccco3)[nH]c(=O)c2C#N)cc1OC,inactive
16,CC(C)C(C(=O)NCc1ccco1)N(CC1CCCO1)C(=O)CNS(=O)(=O)c1ccc(F)cc1 (configuration not stated),inactive
17,COc1cccc(-n2c(=O)n(Cc3ccccc3)c(=O)c3[nH]cnc32)c1C,inactive
18,CCOc1nc(NC(=O)NS(=O)(=O)c2cccc(Cl)c2)nc(-c2ccccc2)n1,inactive
19,COc1ccccc1-n1cnc2sc(C)c(C)c2c1=O,inactive
20,CCCCNC(=O)O[C@H]1C[C@@H]2CCN3C(=O)CCC[C@H]([C@H]1CC)[C@H]23,inactive
21,COc1ccc(CCNS(=O)(=O)c2cccc(C)c2)cc1OC,inactive
22,CCN(CC)CCCN=C1N[C@@H](c2ccccc2)C(C(=O)OC)=C(C)N1CC,inactive
23,CCNC(=O)C1(C)CCCN1Cc1cccc(C(F)(F)F)c1 (configuration not stated),inactive

row,Structure (SMILES),outcome
1,O=C(c1ccccc1F)N1CCCC(N2CCN(Cc3ccc4c(c3)OCO4)CC2)C1 (configuration not stated),inactive
2,COc1ccc(S(=O)(=O)N(C)c2ccc(C(=O)N3CCCC3)cc2)cc1OC,inactive
3,CCN(CC)C(=O)c1ccccc1NS(=O)(=O)c1ccc(C)cc1,inactive
4,CCN(CCC(=O)O)c1ccccc1,inactive
5,CCCCC(=O)N(C)c1c(CC)nc2c(OCc3ccc(C(F)(F)F)cc3)cccn12,inactive
6,C=C(C)n1c(=O)n(Cc2ccccc2C)c2ccccc21,inactive
7,CCOC(=O)N1CCN(S(=O)(=O)N2CCCC(C(=O)NCc3cc(OC)ccc3OC)C2)CC1 (configuration not stated),inactive
8,COc1cc(C(F)(F)F)c(C(=O)NCc2cccc(Cl)c2)cn1,inactive
9,CCCNC(=O)C1(C)CCN(C(=O)c2cccc(C(F)(F)F)c2)C1 (configuration not stated),inactive
10,CCn1cc(S(=O)(=O)NCCc2ccc(OC)c(OC)c2)cn1,inactive
11,O=C(Nc1nnc(-c2ccc(Cl)cc2)o1)NC1CCCCC1,inactive
12,COc1cc2cnc(-c3ccsc3)cc2cc1OC,inactive
13,CCOC(=O)C1CCCN(C(=O)c2cccnc2Oc2ccccc2)CC1 (configuration not stated),inactive
14,CCOC(=O)c1ccc(S(=O)(=O)N2CCC(C(=O)Nc3nnc(C)o3)CC2)cc1,inactive
15,CCc1cccc(NC(=O)C2CCCN2S(=O)(=O)c2ccc3c(c2)n(C)c(=O)c(=O)n3C)c1 (configuration not stated),inactive
16,Cc1cccc(C)c1OCCCn1ccnc1,inactive
17,CCSc1ncnc2sc3c(c12)CCC3,inactive
18,O=C1c2cccnc2C(Nc2cccc(F)c2)N1Cc1ccco1 (configuration not stated),inactive
19,C[C@@H]1CN([C@H](C)CO)C(=O)CCCn2nncc2CO[C@H]1CN(C)C(=O)Nc1ccnc(N2CCOCC2)c1,inactive
20,Cc1ccc(-c2nc(C#N)c(NCC3CCCO3)o2)cc1 (configuration not stated),inactive
21,CCOc1ccc(Nc2oc(-c3cccc(Cl)c3)nc2C#N)cc1,inactive
22,CN1CCN(C(=O)c2cccc(-c3cnc4cnc(-c5ccccc5Oc5ccccc5)cn34)c2)CC1,inactive
23,N#Cc1ccc(-c2ccc3c(c2)[C@@H]2[C@@H](CCN2C(=O)C2CCCC2)[C@@H](CO)N3)cc1,inactive

row,Structure (SMILES),outcome
1,COc1ccc(-n2c(=S)[nH]c3cc(C(=O)Nc4ccc(OC)c(OC)c4)ccc3c2=O)cc1,inactive
2,COc1ccccc1C(=O)N/N=C(\C)CC(=O)Nc1ccc2c(c1)OCCO2,inactive
3,C=CCc1ccccc1Oc1cc(OC)nc(N)n1,inactive
4,COc1ccccc1CNC(=O)CCNS(=O)(=O)c1ccc2[nH]c(=O)oc2c1,inactive
5,COc1ccc(-c2ccc(SCc3ccccn3)nn2)cc1OC,inactive
6,CC1(C(=O)NCc2ccccc2)CN(S(C)(=O)=O)CC(=O)N1C1CC1 (configuration not stated),inactive
7,CC(C)NC(=O)C1(C)CCN1Cc1cccc(C#N)c1 (configuration not stated),inactive
8,Cc1ccccc1CN(C)Cc1cc(=O)oc2c(C)c(C)ccc12,inactive
9,C[C@H]1CN=C(N(C)C)N1CC1CCCC1,inactive
10,Cc1nn(-c2ccccc2)c(N2CCCC2)c1/C=N/O,inactive
11,COc1ccccc1NS(=O)(=O)c1cccc(C(=O)N/N=C/c2c(C)nn(-c3ccccc3)c2N2CCCC2)c1,inactive
12,COc1ccc(S(=O)(=O)Nc2cccc(-c3ccc4nncn4n3)c2)cc1F,inactive
13,CNC(=O)c1[nH]nc2c1CCc1cc(OC)ccc1-2,inactive
14,COc1ccc2c(c1)CCc1cc(C(=O)O)sc1-2,inactive
15,COc1ccc2c(c1)[C@@]1(OCCC=C[C@H]1C)C(=O)N2CC1CC1,inactive
16,CCOc1ccc(C(C)=O)cc1COC(=O)CN1C(=O)NC2(CCCC2)C1=O,inactive
17,NC(=O)C1CCN(c2nc(-c3ccccc3)nc3ccccc23)CC1,inactive
18,CN(Cc1ccccc1)c1ncnc2[nH]ncc12,inactive
19,O=C(Nc1ccc(F)cc1)c1cccnc1Oc1ccccc1,inactive
20,c1ccc(-c2ccccc2OCCN2CCCCC2)cc1,inactive
21,N#Cc1sc2nc3c(c(-c4cccnc4)c2c1N)CCC3,inactive
22,Cc1cccc(C)c1NC(=O)C1c2ccccc2OCC(=O)N1CCCN1CCOCC1 (configuration not stated),inactive
23,Cc1ccc(CS(=O)Cc2ccc(C(=O)NCc3ccccc3)o2)cc1 (configuration not stated),inactive

row,Structure (SMILES),outcome
1,Cc1ccc(C(=O)n2nc(-c3cccnc3)nc2N)cc1,inactive
2,COc1ccc(OCC(=O)NNC(=O)Cn2c(=O)cnc3ccccc32)cc1,inactive
3,CC(=O)NCCc1nc2ccccc2n1CCOc1cccc(C)c1,inactive
4,CCCCCCn1c(-c2cccs2)n[nH]c1=S,inactive
5,CCN1CCN(CC(=O)Nc2ccc(C(C)=O)cc2)CC1,inactive
6,COc1ccc(OC)c(-c2nnc3n2N=C(c2ccc(OC)c(OC)c2)CS3)c1,inactive
7,CC[C@@H]1CC2=C(C(=O)OC(C)(C)O2)[C@H](c2ccc(F)cc2)O1,inactive
8,CCOC(=O)c1sc2nc(-c3ccccc3)ccc2c1N,inactive
9,C#Cc1cccc(-n2nnc(C(=O)OC)c2-c2ccccc2)c1,inactive
10,Cc1cc(-c2ccccc2)n2nc(N)nc2n1,inactive
11,CNC(=O)C1CC(=O)N(c2ccc(OCC(=O)Nc3ccccc3)cc2)C1 (configuration not stated),inactive
12,CCCc1cc(=O)oc2cc(OCC(=O)NC3CCN(Cc4ccccc4)CC3)ccc12,inactive
13,Cc1ccc2c(c1)c(-c1ccccc1)nc1nncn12,inactive
14,CCC(CC)NC(=O)c1ccccc1Oc1ccccc1,inactive
15,COc1ccc(C2=Nn3c(nnc3-c3ccncc3)SC2)cc1OC,inactive
16,C/C(Cl)=C\Cn1c(N2CCCC2)nc2c1c(=O)n(C)c(=O)n2C,inactive
17,CCOc1cc(/C=C(\CC(=O)O)c2nc3ccccc3s2)ccc1OC,inactive
18,C=CCN1C(=O)CSc2ccc(C(=O)OCC)cc21,inactive
19,CC(NC(=O)C1CCCN1S(=O)(=O)c1ccc2c(c1)n(C)c(=O)c(=O)n2C)c1ccccc1 (configuration not stated),inactive
20,N#CCCN(Cc1ccccc1)C(=O)c1cccs1,inactive
